Screening results (PubChem)
The list is not random: actives were taken first. Their share in the collection is about 12%.
G9a inh – G9a (human) methyltransferase inhibition | Q96KQ7 | Potency, µM (top dose mostly 102 µM), actives largely listed as inhibitors | G9a H3K9 monomethylation, AlphaScreen, 2 h | 350,000 compounds, 8.8% hits; also: nearly all actives have a fitted effect of over 75% in size
Target sequence (Q96KQ7 913-1193 limits assumed): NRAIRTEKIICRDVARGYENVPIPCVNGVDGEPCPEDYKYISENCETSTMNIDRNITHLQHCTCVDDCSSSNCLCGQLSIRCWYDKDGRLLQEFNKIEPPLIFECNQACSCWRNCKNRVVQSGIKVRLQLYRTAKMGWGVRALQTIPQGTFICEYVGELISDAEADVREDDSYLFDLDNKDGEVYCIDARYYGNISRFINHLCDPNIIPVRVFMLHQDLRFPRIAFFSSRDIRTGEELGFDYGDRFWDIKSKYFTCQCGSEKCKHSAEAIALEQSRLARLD
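Compounds were preincubated with 20 nM G9a for 15 min, after which biotinylated H3K9 peptide (500 nM) and SAM (20 uM) started a 2 h room-temperature reaction. Monomethylated product was quantified by antibody-based AlphaScreen chemiluminescence.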
JMJD2A Tudor inh – JMJD2A Tudor domain (human) inhibition; O75164; AlphaScreen JMJD2A-Tudor / H3K4me3 peptide binding; Potency, µM (highest dose often 114 µM), hits mostly inhibitors; 390,000 compounds, 4.4% hits; also: nearly all actives have a fitted effect of over 50% in size
BAZ2B inh – blocks human BAZ2B. AlphaScreen BAZ2B-H3K14Ac peptide displacement. Potency, µM (titrated, usually from 114 µM), hits mostly inhibitors. 360,000 compounds, 4.4% hits; also: nearly all actives have a fitted effect of over 60% in size
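AlphaScreen luminescence quantifies BAZ2B engagement of H3K14Ac peptide; the protein and biotinylated peptide are both at 50 nM final, buffer PBS pH 7.4 with 0.01% Tween-20, all steps at room temperature.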
Sfp inh – inhibitors of Bacillus subtilis Sfp phosphopantetheinyl transferase; Biochemical Sfp PPTase activity, qHTS; Potency, µM, hits mostly inhibitors; 310,000 compounds, 3.5% hits; AID 1490; Q9F4F7;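 also: the enzyme is Sfp with the accession as filed and its product quenches rhodamine fluorescence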
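After 15 min at room temperature with compound, 15 nM Sfp received 5 uM rhodamine-CoA plus 12.5 uM BHQ-2-ybbR (50 mM Hepes pH 7.6, 10 mM MgCl2). Rate came from the fluorescence difference over 30 min, ex 525/em 598 nm.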
HP1b chromo inh – HP1-beta chromodomain-methylated histone interaction inhibition | 390,000 compounds, 0.56% hits | AID 540317 | AlphaScreen HP1-beta / biotin-H3K9me3 peptide binding | Potency, µM (series often up to 114 µM), hits mostly inhibitors | P83916; also: nearly all actives have a fitted effect of over 70% in size
Target sequence (P83916 whole entry, looked up): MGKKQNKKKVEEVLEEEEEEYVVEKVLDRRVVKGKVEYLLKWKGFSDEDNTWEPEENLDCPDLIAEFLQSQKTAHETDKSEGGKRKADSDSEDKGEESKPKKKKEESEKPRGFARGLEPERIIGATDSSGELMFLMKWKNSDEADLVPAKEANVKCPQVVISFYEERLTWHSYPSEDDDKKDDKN
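AlphaScreen: HP1-beta (50 nM) preformed 30 min with biotin-H3(1-18)K9me3 peptide (50 nM) in PBS pH 7.4, 0.01% Tween-20. Compound added for 30 min at RT, then streptavidin donor/nickel chelate acceptor beads (10 ug/mL) for 30 min.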
TDP1 inh – inhibitors of human tyrosyl-DNA phosphodiesterase TDP1 | Q9NUW8 | recombinant TDP1, AlphaScreen DNA substrate cleavage | Potency, µM (highest dose often 130 µM), usual class: inhibitors | 350,000 compounds, 0.28% hits; also: nearly all actives have a fitted effect of over 40% in size
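E. coli-derived human Tdp1, 1 nM final. Cpd preinc 15 min RT; substrate 15 nM final, 5 min RT; AS bead mix 10 ug/ml final, 10 min RT. Signal loss = tyrosine-FITC cleavage. No-enzyme wells = max signal.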
A number is an active result; . = inactive; ? = inconclusive; / = no result given; [ ] = remark or other dose. Calls follow the shape of the dose curve; as a rule, active = well fitted curve in the direction sought with a large enough effect; inconclusive = small, poorly fitted or top-dose-only effect, or another doubt; inactive = no such curve, though single readings can be large; an effect the other way counts as inactive or inconclusive.

SMILES	G9a inh	JMJD2A Tudor inh	BAZ2B inh	Sfp inh	HP1b chromo inh	TDP1 inh
CN=c1scc(C)n1/N=C/c1cc(Br)c(O)c(Br)c1	11.2µM	?	35.5µM	.	.	.
Cc1cccc(CNC(=O)C2CCCN(S(=O)(=O)c3cn(C)cn3)C2)c1 (stereo not given)	.[12.7 µM]	.	.	/	.	.
Cc1noc(C)c1-c1ccc2ncnc(NCc3cccn3C)c2c1	/	.	/	.	/	.
Cc1cc(=O)c(C(=O)O)cn1-c1ccc(C(C)C)cc1	45µM	.	?	.	.	.
CCOC(=O)Cc1csc(NC(=O)CCCc2ccccc2)n1	50.1µM	.	.	?	.	.
CCOc1ccc(CNC(=O)C(CC)n2nc(C)n3c(cc4occc43)c2=O)cc1OC (stereo not given)	50.1µM	.	.	.	.	.
CC(C)CS(=O)(=O)C1=NSC2=NC(=O)/C(=C\c3ccc(OC(=O)c4ccco4)cc3)C(=N)N21	/	.	?	.	.	.
Cc1cc(SCNC(=O)c2ccccc2)nc(C(C)C)n1	32µM	.	.	?	.	.
Oc1c(CN2CCOCC2)cc(CN2CCOCC2)c(O)c1O	/	11µM	/	/	6.3µM	/
O=C(COC(=O)Cc1cccc(C(F)(F)F)c1)NCc1ccco1	?	79µM	50µM	/	?	/
Cc1ccc(C)c(CN2C(=O)c3ccccc3Sc3ccc(C(=O)NCc4ccc5c(c4)OCO5)cc32)c1	.	.	.	/	.	.
CC(=O)Nc1ccc(NC(=O)CCC(=O)OCC(=O)c2ccc(F)cc2)cc1	.	.	.	.	.	.
O=C1C=C(O)c2c(O)cccc2C1=O	.	/	.	?	/	/
CC1CCCN(c2nc(-c3ccccc3O)nc3ccccc23)C1 (stereo not given)	.	.	.	/	.	/
CCc1ccc(-n2nc3ccc(NC(=O)COc4ccc(OC)cc4)cc3n2)cc1	.	.	.	/	.	/
CCOC(=O)CSc1nc2sc(C(=O)O)c(C)c2c(=O)[nH]1	79µM	.	.	.	.	.
N#Cc1c(-c2ccccc2)c(-c2ccccc2)n(Cc2ccco2)c1NC(=O)c1cccs1	.	.	.	.	.	.
CCCC1CCc2[nH]nc(C(=O)NN)c2C1 (stereo not given)	.[2.33 µM]	.	.	/	.	.
COc1ccc(CCNC(=O)CS(=O)(=O)Cc2nc(-c3cccc(Cl)c3)oc2C)cc1OC	.	.	.	/	.	.
Cc1ccc(/C=N/Nc2nc3ccccc3s2)o1	?	?	?	?	.	.
O=C(COC(=O)c1ccccn1)Nc1cccc(Cl)c1Cl	50.1µM	.	?	.	.	.
Cc1cc(C)nc(SCC(=O)NCc2ccco2)n1	44.7µM	.	.	?	.	.
O=C(COC(=O)c1cnccn1)Nc1ncc(Cl)cc1Cl	28.2µM	?	50.1µM	/	.	.
Cc1cc(C)cc(-n2c(C)cc(/C=N/NC(=O)CSc3ncccn3)c2C)c1	79µM	79µM	?	.	?	.
CCCCn1c(N)c(N(C)C(=O)c2c(C)nn(-c3ccccc3)c2C)c(=O)[nH]c1=O	/	.	/	/	.	.
SMILES	G9a inh	JMJD2A Tudor inh	BAZ2B inh	Sfp inh	HP1b chromo inh	TDP1 inh
Cc1cc(C)cc(NC(=O)CSc2nc(-c3cccc(Cl)c3)nc3c2Cc2c(CO)cnc(C)c2O3)c1	.	.	50µM	/	.	.
O=C(NNS(=O)(=O)c1ccccc1)C1CCN(S(=O)(=O)c2ccc(Cl)cc2)CC1	.	.	.	.	.	.
O=C(NCCSC1CCCCC1)c1ccccc1	71µM	.	.	.	.	.
Cc1ccc(S(=O)(=O)CCC(=O)Nc2ccc(Br)cc2C)cc1	?	.	.	/	.	.
O=C(/C(C=Nc1ccc(Br)cc1)=C(/O)c1ccco1)C(F)(F)F	45µM	.	.	.	.	.
CCOC(=O)c1ccc(NC(=O)Cn2nc(SC)c(S(=O)(=O)c3ccc(Cl)cc3)c2N)cc1	.	.	.	/	.	.
